Test results from the supplement of paper PMC10849652.
About 8,800 targets were measured; listed, in parts, are those with a hit and a random draw of the rest. About 0.5% of all pairs of compound and target were hits. Values without a mark were called inactive.

Legend:
Test in all cases: log2 fold change, soluble protein after heating vs DMSO (PISA); higher = thermal stabilisation; K562 lysate, 10 uM; active = over 0.2 and 3.5 SD of the protein, either way, in both replicates (recomputed)
[1] = compound: CN1CC[C@H](c2c(O)cc(O)c3c(=O)cc(-c4ccccc4Cl)oc23)[C@H](O)C1 [alvocidib]
Outline: (§1)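 Soluble protein was defined as the supernatant remaining after 21,000xg for 90 min, following pooling of heated aliquots and adjustment to 0.5% NP-40 at 4°C. Before that, crude K562 extract at 1 mg/mL protein in PBS pH 7.4 with 1 mM MgCl2 was treated with 10 μM compound for 30 min and heated for 3 min across 48°C-58°C. Quantification used TMTpro 16plex LC-MS/MS with channel sums equalised, and values are log-two fold changes in thermal stability relative to solvent controls from duplicates.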

[2] = compound: CN1CCc2c(c3ccccc3n2Cc2ccc(C(=O)NO)cc2)C1 [Tubastatin A]
Outline: as §1

[3] = compound: CNC(=O)C1=CC=CC=C1NC2=NC(=NC=C2Cl)NC3=C(C=C(C=C3)N4CCOCC4)OC
Outline: as §1

[4] = compound: CNC(=O)c1ccc(Nc2ncc(C(F)(F)F)c(NCc3nccnc3N(C)S(C)(=O)=O)n2)cc1 [defactinib]
Outline: as §1

[5] = compound: CNc1nc(-c2ccc3c(N)n[nH]c3c2)cc(N2C[C@@H](C(=O)NC3CCCCC3)CC[C@H]2C)n1
Outline: as §1

[6] = compound: COC(=O)N[C@@H](C)CNc1nccc(-c2cn(C(C)C)nc2-c2cc(Cl)cc(NS(C)(=O)=O)c2F)n1 [encorafenib]
Outline: as §1

[7] = compound: COC(=O)[C@H](CCSC)NC(=O)C1=C(C=C(C=C1)NC[C@H](CS)N)C2=CC=CC=C2
Outline: as §1

[8] = compound: COc1cc(Nc2ncc3c(n2)-c2ccc(Cl)cc2C(c2c(F)cccc2OC)=NC3)ccc1C(=O)O [alisertib]
Outline: as §1

[9] = compound: COc1cc2nc(-c3cc(F)ccc3O)nc(N[C@@H]3CNC[C@H]3C(C)(C)O)c2cc1OC
Outline: as §1

[10] = compound: COc1cc2ncnc(Nc3ccc(F)c(Cl)c3)c2cc1OCCCN1CCOCC1 [gefitinib]
Outline: as §1

[11] = compound: CS(=O)(=O)CCNCc1ccc(-c2ccc3ncnc(Nc4ccc(OCc5cccc(F)c5)c(Cl)c4)c3c2)o1 [lapatinib]
Outline: as §1

[12] = compound: CS(=O)(=O)N1CCN(Cc2cc3nc(-c4cccc5[nH]ncc45)nc(N4CCOCC4)c3s2)CC1 [pictilisib]
Outline: as §1

[13] = compound: C[C@@H](Oc1cc(-c2cnn(C3CCNCC3)c2)cnc1N)c1c(Cl)ccc(F)c1Cl [crizotinib]
Outline: as §1

[14] = compound: C[C@H](C1=CC=C(C=C1)C(=O)NC2=C3C=CNC3=NC=C2)N
Outline: as §1

[15] = compound: C[C@H](Nc1ncnc2nc[nH]c12)c1cc2cccc(Cl)c2c(=O)n1-c1ccccc1 [duvelisib]
Outline: as §1

[16] = compound: Cc1cc(Nc2cc(CN3CCOCC3)c3nc(C)c(Cc4ccc(Cl)cc4F)n3n2)n[nH]1 [gandotinib]
Outline: as §1

[17] = compound: Cc1cc(Nc2cc(N3CCN(C)CC3)nc(Sc3ccc(NC(=O)C4CC4)cc3)n2)n[nH]1 [tozasertib]
Outline: as §1

[18] = compound: Cc1ccc(-n2nc(C(C)(C)C)cc2NC(=O)Nc2ccc(OCCN3CCOCC3)c3ccccc23)cc1 [doramapimod]
Outline: as §1

[19] = compound: Cc1ccc(NC(=O)c2ccc(CN3CC[C@H](N(C)C)C3)c(C(F)(F)F)c2)cc1Nc1nccc(-c2cncnc2)n1 [bafetinib]
Outline: as §1

[20] = compound: Cc1cccc(CC(=O)N2CCc3c2ccc(-c2cn(C)c4ncnc(N)c24)c3F)n1
Outline: as §1

UniProt P41567, sequence (P41567 whole entry, looked up): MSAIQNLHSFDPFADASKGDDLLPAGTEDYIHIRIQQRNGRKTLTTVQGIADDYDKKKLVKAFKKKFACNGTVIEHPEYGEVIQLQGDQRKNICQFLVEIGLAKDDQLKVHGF
UniProt Q9UK97, sequence (Q9UK97 whole entry, looked up): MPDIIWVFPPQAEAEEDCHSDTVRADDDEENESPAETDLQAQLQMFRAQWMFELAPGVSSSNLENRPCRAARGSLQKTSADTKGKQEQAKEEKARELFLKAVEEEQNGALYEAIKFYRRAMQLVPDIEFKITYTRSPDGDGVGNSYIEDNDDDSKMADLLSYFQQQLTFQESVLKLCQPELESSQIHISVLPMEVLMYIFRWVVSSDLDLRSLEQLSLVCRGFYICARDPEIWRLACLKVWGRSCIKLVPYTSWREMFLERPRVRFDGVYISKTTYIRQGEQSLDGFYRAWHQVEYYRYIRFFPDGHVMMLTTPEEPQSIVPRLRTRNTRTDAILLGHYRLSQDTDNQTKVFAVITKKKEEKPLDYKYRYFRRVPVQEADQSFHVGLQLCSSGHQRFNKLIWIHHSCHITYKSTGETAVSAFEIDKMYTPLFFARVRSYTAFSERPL
UniProt Q9BQI3, sequence (Q9BQI3 whole entry, looked up): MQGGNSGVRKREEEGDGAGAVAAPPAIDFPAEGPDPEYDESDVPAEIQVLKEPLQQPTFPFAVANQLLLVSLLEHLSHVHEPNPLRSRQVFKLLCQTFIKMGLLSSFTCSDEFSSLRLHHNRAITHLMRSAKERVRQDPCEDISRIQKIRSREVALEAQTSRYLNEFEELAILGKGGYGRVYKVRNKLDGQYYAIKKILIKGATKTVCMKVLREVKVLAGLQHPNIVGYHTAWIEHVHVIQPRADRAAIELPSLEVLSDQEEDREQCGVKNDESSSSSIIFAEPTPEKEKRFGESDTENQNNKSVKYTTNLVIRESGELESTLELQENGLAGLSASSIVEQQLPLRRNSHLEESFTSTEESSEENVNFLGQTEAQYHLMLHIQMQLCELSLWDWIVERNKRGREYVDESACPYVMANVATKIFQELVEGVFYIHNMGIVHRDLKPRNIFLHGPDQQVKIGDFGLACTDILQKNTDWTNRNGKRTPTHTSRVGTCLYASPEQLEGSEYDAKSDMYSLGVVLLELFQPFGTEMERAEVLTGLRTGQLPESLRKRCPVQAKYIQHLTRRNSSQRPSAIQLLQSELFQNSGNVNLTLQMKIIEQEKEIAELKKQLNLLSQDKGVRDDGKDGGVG
UniProt Q8NEZ5, sequence (Q8NEZ5 whole entry, looked up): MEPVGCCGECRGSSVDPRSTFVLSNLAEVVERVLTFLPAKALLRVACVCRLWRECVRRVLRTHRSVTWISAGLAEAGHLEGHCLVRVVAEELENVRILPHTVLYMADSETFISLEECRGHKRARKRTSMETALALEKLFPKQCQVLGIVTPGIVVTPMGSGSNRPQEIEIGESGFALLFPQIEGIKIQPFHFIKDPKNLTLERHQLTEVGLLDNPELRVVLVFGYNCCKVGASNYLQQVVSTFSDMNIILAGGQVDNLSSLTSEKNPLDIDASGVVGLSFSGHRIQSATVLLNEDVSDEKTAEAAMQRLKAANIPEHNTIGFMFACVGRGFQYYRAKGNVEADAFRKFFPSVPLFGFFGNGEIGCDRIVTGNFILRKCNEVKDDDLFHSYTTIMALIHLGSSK
UniProt O43768, sequence (O43768 whole entry, looked up): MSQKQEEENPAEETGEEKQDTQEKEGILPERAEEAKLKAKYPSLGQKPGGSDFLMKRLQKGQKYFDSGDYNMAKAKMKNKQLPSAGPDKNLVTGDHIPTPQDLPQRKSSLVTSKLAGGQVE
UniProt Q9NPA8, sequence (Q9NPA8 whole entry, looked up): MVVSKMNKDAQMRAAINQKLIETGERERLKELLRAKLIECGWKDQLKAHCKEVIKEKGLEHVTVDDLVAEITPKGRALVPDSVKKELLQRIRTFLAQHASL
UniProt Q96I24, sequence (Q96I24 whole entry, looked up): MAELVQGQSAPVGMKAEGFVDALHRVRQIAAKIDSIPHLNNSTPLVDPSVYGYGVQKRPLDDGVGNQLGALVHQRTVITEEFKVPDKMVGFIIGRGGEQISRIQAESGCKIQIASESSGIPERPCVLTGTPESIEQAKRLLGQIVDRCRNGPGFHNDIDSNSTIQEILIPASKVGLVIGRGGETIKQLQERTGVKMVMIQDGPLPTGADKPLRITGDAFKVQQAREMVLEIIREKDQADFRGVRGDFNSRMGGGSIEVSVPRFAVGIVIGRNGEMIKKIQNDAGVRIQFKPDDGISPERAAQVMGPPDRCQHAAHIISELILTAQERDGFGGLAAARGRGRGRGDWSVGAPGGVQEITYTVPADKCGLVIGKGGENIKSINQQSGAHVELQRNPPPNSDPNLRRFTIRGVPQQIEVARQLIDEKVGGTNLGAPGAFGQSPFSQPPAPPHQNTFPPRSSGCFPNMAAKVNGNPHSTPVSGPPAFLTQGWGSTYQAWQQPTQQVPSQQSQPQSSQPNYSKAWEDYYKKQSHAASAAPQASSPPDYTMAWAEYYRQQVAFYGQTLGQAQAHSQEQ
UniProt Q96A65, sequence (Q96A65 whole entry, looked up): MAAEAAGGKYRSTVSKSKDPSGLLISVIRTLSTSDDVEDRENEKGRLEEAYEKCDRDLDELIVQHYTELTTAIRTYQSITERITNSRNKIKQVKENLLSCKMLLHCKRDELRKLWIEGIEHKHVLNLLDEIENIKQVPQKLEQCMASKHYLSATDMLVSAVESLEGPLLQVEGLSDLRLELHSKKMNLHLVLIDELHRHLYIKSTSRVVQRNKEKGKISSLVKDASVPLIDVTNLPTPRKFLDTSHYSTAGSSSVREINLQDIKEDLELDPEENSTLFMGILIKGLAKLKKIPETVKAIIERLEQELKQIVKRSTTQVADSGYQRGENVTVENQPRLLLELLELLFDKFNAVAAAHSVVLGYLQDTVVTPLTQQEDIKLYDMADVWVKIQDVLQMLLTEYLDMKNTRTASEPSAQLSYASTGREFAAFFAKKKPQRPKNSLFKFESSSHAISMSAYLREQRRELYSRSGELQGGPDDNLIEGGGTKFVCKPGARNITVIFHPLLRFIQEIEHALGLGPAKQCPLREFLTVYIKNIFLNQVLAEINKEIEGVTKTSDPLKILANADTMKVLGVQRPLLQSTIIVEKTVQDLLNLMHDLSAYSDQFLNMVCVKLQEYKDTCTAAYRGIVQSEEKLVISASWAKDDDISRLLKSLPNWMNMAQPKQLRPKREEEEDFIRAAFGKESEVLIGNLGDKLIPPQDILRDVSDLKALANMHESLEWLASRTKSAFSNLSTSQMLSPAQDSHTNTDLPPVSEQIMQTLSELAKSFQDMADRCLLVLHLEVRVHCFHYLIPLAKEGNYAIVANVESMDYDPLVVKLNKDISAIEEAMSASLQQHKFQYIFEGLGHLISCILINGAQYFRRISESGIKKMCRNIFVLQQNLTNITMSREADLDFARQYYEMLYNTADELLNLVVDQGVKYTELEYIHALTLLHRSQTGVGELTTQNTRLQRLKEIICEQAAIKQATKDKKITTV
UniProt Q9NRY5, sequence (Q9NRY5 whole entry, looked up): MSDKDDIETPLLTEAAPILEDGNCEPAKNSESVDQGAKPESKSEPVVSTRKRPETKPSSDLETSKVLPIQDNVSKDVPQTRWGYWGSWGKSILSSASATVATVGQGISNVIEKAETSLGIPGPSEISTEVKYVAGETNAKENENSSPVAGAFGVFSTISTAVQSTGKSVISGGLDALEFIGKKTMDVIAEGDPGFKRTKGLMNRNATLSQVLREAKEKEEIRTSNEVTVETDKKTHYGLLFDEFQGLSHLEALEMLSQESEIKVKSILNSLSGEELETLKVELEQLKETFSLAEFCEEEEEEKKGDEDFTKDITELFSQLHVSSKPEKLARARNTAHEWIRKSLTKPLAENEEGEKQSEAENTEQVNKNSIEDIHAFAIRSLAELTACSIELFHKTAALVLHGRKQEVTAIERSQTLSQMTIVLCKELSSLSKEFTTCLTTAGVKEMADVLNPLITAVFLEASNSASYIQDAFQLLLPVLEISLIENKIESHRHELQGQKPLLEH
UniProt Q13347, sequence (Q13347 whole entry, looked up): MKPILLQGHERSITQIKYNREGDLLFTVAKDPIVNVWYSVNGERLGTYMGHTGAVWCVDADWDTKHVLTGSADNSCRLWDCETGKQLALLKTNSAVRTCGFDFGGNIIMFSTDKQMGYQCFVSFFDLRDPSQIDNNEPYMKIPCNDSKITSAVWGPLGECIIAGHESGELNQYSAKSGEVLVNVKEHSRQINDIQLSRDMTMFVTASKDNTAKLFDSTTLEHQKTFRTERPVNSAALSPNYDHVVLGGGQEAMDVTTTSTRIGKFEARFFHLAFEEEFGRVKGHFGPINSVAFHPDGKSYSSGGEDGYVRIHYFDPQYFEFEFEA
UniProt O75521, sequence (O75521 whole entry, looked up): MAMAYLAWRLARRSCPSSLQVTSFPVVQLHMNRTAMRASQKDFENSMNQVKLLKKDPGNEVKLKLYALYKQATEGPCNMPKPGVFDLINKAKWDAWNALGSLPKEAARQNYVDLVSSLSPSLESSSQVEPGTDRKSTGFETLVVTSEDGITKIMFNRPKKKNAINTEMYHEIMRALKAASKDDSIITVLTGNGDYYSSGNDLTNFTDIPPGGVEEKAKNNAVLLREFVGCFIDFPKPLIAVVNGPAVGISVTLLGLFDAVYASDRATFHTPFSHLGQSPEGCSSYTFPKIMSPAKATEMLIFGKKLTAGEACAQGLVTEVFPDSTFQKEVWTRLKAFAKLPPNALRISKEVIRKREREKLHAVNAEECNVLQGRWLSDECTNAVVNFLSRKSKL

Row | Target | log2 fold change [1] | log2 fold change [2] | log2 fold change [3] | log2 fold change [4] | log2 fold change [5] | log2 fold change [6] | log2 fold change [7] | log2 fold change [8] | log2 fold change [9] | log2 fold change [10] | log2 fold change [11] | log2 fold change [12] | log2 fold change [13] | log2 fold change [14] | log2 fold change [15] | log2 fold change [16] | log2 fold change [17] | log2 fold change [18] | log2 fold change [19] | log2 fold change [20]
1 | ENSA isoform 3 (UniProt O43768) | 0.015 | -0.038 | -0.012 | 0.03 | -0.027 | -0.024 | -0.053 | -0.014 | 0.001 | 0.001 | 0.021 | 0.02 | 0.058 | 0.103 | 0.049 | -0.042 | -0.027 | -0.068 | 0.058 | -0.103
2 | EXOC4 (UniProt Q96A65) | 0.03 | -0.073 | -0.053 | 0.039 | -0.084 | 0.022 | 0.078 | 0.009 | 0.008 | -0.035 | -0.038 | 0.018 | -0.044 | 0.011 | 0.024 | -0.165 | -0.028 | -0.023 | -0.056 | 0.015
3 | FAM114A2 (UniProt Q9NRY5) | 0.021 | 0.134 | 0 | 0.032 | 0.037 | 0.219 | 0.027 | 0.127 | 0.118 | 0.073 | 0.106 | -0.013 | 0.013 | -0.023 | 0.011 | 0.449 (active) | -0.108 | -0.011 | -0.121 | 0.196
4 | ECI2 (UniProt O75521) | -0.033 | 0.054 | -0.054 | -0.038 | 0.03 | -0.006 | -0.067 | 0.004 | -0.008 | 0.011 | -0.022 | -0.017 | 0.032 | -0.002 | 0.004 | -0.009 | 0.03 | 0.007 | -0.002 | 0.042
5 | ESRRA (UniProt P11474) | 0.167 | -0.169 | 0.033 | -0.086 | -0.04 | 0.048 | -0.072 | -0.045 | -0.029 | 0.07 | 0.026 | -0.049 | -0.025 | 0.444 (active) | 0.088 | -0.115 | 0.088 | -0.028 | 0.052 | -0.149
6 | ENY2 (UniProt Q9NPA8) | 0.351 (active) | -0.024 | 0.016 | 0.096 | -0.084 | 0.004 | -0.003 | 0.024 | -0.019 | -0.016 | 0.025 | -0.024 | 0.031 | 0.726 (active) | 0.034 | -0.386 (active) | 0.019 | -0.021 | -0.07 | -0.529 (active)
7 | EIF3I (UniProt Q13347) | 0.034 | -0.126 | 0.01 | 0.002 | -0.043 | -0.018 | 0.156 | 0.003 | 0.009 | -0.03 | -0.009 | -0.015 | -0.004 | -0.003 | -0.009 | -0.022 | 0.008 | 0.029 | -0.052 | 0.01
8 | FBXO9 (UniProt Q9UK97) | 0.099 | -0.006 | -0.015 | 0.104 | 0.037 | 0.078 | -0.042 | -0.011 | -0.402 (active) | 0.04 | -0.334 | -0.107 | -0.023 | 0.08 | -0.012 | -0.141 | 0.041 | 0.044 | 0 | -0.104
9 | FBXO22 (UniProt Q8NEZ5) | -0.027 | -0.002 | -0.074 | 0.01 | -0.004 | -0.014 | -0.006 | 0.034 | 0.013 | 0.017 | -0.035 | -0.027 | -0.035 | 0.035 | -0.012 | -0.03 | 0 | 0.034 | -0.049 | -0.039
10 | EIF2AK1 (UniProt Q9BQI3) | 0.044 | -0.044 | 0.068 | -0.021 | -0.028 | -0.004 | 0.041 | -0.004 | 0.122 | 0.101 | 0.142 | -0.022 | -0.036 | -0.033 | 0.06 | -0.009 | -0.009 | 0.017 | -0.068 | 0.062
11 | EIF1 (UniProt P41567) | -0.033 | 0.084 | -0.039 | -0.013 | -0.02 | -0.017 | -0.032 | -0.006 | 0.005 | -0.247 (active) | 0.053 | 0.016 | 0.002 | -0.051 | 0.044 | 0.068 | -0.008 | -0.092 | 0.052 | 0.021
12 | FUBP3 (UniProt Q96I24) | 0.008 | -0.101 | -0.033 | 0.005 | -0.05 | 0.065 | -0.146 | 0.048 | 0.001 | -0.033 | 0.02 | -0.109 | 0.005 | 0.036 | -0.022 | 0.019 | 0.033 | -0.034 | -0.055 | -0.05
13 | GAMT (UniProt Q14353) | 0.025 | -0.059 | 0.055 | 0.068 | 0.038 | -0.028 | 0.039 | 0.018 | -0.021 | -0.035 | 0.02 | -0.028 | 0 | 0.02 | 0.082 | 0.002 | -0.02 | 0.09 | 0.062 | -0.046
14 | GEMIN5 (UniProt Q8TEQ6) | 0.023 | -0.21 | 0.027 | 0.031 | -0.007 | 0.011 | 0.057 | 0.014 | -0.019 | -0.032 | -0.025 | -0.006 | -0.069 | -0.029 | 0.001 | -0.087 | 0.009 | 0.012 | -0.053 | 0.017
15 | ENO1, A0A2R8YEM5 | -0.256 | 0.104 | 0.021 | 0.043 | 0.002 | 0.031 | -0.035 | 0.006 | -0.001 | 0.035 | -0.016 | -0.037 | 0.017 | -0.469 (active) | 0 | 0.185 | 0.001 | -0.006 | 0.036 | 0.244 (active)
